This is a sample that favours compounds with a hit; in the whole collection about 7.4% have one here.
SMN2 splice up – enhancers of SMN2 splice variant expression; HEK293 SMN2-luciferase splicing reporter, luminescence, 30-36 h; Potency, µM (titrated, usually from 46.1 µM), for inactives: at the top dose activity change, positive = activation, usual class: activators; hit rate 2.8% among 210,000; also: % of control where 0% means no effect; nearly all actives have a fitted effect of over 55% in size
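HEK293 cells carry an SMN2 […]–luciferase reporter in which exon 7 inclusion puts luciferase in frame. Cells were plated 10-12 h before compound addition, then incubated 30-36 h at 37C. ONE-Glo luminescence was read; sodium butyrate at 4.5 mM final served as control.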
NPC1 prom act – NPC1 promoter activation | AID 485313 | hit rate 2.4% among 320,000 | Huh7 NPC1 promoter luciferase reporter, 24 h | Potency, µM (highest dose often 9.22 µM), inactives show top-dose activation, actives largely listed as activators; also: % of control where 0% means no effect; nearly all actives have a fitted effect of over 60% in size
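Cells: Huh7 expressing luciferase under the NPC1 promoter, 1500/well. Seeded 2 h, compound added, incubated 24 h at 37 °C. Luciferase reagent, 10 min ambient, then luminescence.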
FLuc counter – firefly luciferase modulation, counter-screen for miR-21 project; hit rate 6.9% among 360,000; purified FLuc, Km substrates, luminescence inhibition; P08659; Potency, µM (top dose mostly 57.5 µM), without a hit: at the top dose activity change, negative = inhibition, usual class: inhibitors;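 also: plate controls were vehicle for no effect and reference inhibitor for full effect; nearly all actives have a fitted effect of over 55% in size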
Target sequence (P08659 whole entry, looked up): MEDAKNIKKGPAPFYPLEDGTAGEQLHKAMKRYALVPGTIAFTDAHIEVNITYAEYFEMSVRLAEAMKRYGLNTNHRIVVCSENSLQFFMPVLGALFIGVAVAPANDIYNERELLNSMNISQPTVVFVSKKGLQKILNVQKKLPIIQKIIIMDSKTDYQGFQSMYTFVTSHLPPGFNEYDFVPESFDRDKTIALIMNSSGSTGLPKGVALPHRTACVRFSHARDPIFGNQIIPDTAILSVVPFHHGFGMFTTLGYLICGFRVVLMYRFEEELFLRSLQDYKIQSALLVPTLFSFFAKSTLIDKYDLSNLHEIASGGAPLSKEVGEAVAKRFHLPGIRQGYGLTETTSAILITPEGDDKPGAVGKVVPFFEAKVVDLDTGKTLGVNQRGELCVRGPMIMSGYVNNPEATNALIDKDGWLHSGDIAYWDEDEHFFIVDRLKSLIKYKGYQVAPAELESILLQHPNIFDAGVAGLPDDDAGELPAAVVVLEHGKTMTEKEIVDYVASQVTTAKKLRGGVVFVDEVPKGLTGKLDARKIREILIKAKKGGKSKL
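Purified P. pyralis luciferase, 10 nM final, with Km-level 10 uM D-luciferin and 10 uM ATP in 50 mM Tris acetate pH 7.5, 10 mM Mg acetate, 0.01% Tween-20, 0.05% BSA; 6-point qHTS titration about 60 µM downward; luminescence read.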
Rab9 promoter act – activates the Rab9 promoter | Huh7 Rab9 promoter-luciferase reporter, luminescence, 24 h | Potency, µM (highest dose often 9.22 µM), for inactives: at the top dose activation, negative = inhibition, hits mostly activators | hit rate 2.8% among 320,000; also: % of control where 0% means no effect; nearly all actives have a fitted effect of over 60% in size
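Stable Rab9-luc Huh7, 1500 cells/well, 2 h settle; cmpd in DMSO, 24 h, 37 °C/5% CO2; luciferase reagent 10 min RT; luminescence.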
ELG1 genotox – induces genotoxicity in HEK293T cells with luciferase-tagged ELG1 | HEK293T ELG1-luciferase reporter, luminescence, 16 h | Potency, µM (highest dose often 46 µM), for the others: at the highest dose activity change, positive = activation, usual class: activators | hit rate 1.3% among 330,000 | AID 504466; also: % of control where 0% means no effect; nearly all actives have a fitted effect of over 60% in size
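Step 1: seed 2,000 HEK293T ELG1-luciferase cells per well. Step 2: add compound or DMSO, incubate 16 hr at 37 °C. Step 3: ONE-Glo, 30 min at room temperature, read luminescence.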
* marks the source's active call; other numbers are inactive results; ? = inconclusive; / = no result given. Calls follow the shape of the dose curve; as a rule, active = well fitted curve in the direction sought with a large enough effect; inconclusive = small, poorly fitted or top-dose-only effect, or another doubt; inactive = no such curve, though single readings can be large; an effect the other way counts as inactive or inconclusive. Potency is read from the fitted curve at half-maximal effect.

SMILES	SMN2 splice up	NPC1 prom act	FLuc counter	Rab9 promoter act	ELG1 genotox
C/C(=N\OC(=O)c1ccc(Cl)cc1)c1nccs1	-18.9%	0.7%	0.477µM*	0.6%	1.0%
O=C1NC(=S)S/C1=C\c1coc2ccc(O)cc2c1=O	/	13.9%	19µM*	9.0%	10.5%
COc1cccc(CC(=O)Nc2ccc3c(c2)OC2(CCCC2)O3)c1	/	16.8%	13.5µM*	21.6%	3.2%
CCN(CC)C(=O)CSc1nnc([C@@H](N)C(C)C)o1	/	-1.1%	0.2%	-2.3%	0.3%
Cc1nc2ccccn2c1C(=O)/C=C/c1cccc([N+](=O)[O-])c1	-69.1%	-28.1%	-4.8%	-43.1%	-27.1%
CN1CCN(Cc2ccc(-c3ccc(Cl)cc3)o2)CC1	?	8.3%	?	17.4%	?
Fc1ccc(-n2ncc3c(SCc4cccnc4)ncnc32)cc1	-32.1%	24.8%	6.75µM*	?	23.1µM*
O=C(CCSc1ccccc1)NCCSCc1ccco1	/	3.4%	19µM*	0.2%	-0.5%
COc1ccc(/C=C2/SC(=O)N(CCC(=O)Nc3ccccc3)C2=O)cc1OC	-26.8%	-0.9%	4.9%	5.0%	?
Cc1nnc(C)n1/N=C/c1ccc(-c2ccccc2Cl)o1	/	-1.8%	-12.6%	0.8%	23.1µM*
Cc1nnc(NC(=O)c2ccc(S(=O)(=O)N3CCCCC3)cc2)s1	/	/	/	/	3.2%
CC(=O)c1ccccc1OC(=O)COc1ccc(Cl)cc1C	0.0%	-4.0%	16.9µM*	1.9%	2.0%
C=CCN(CC(=O)NC1CCCC1)C(=O)C(=O)Nc1ccc2c(c1)OCCO2	/	-2.7%	-7.8%	-2.0%	-1.8%
COc1cccc(NC(=O)N2CCc3ccccc3C2)c1	/	3.98µM*	16.9µM*	2.82µM*	?
CCc1cccc2c(C(=O)CN3C(=O)N(C)C4(CCCCC4)C3=O)c[nH]c12	/	-3.4%	-3.8%	-0.9%	?
Cn1cccc1/C=N/NC(=O)c1cccs1	/	?	15.1µM*	?	?
COC(=O)c1ccc(CSc2nnc(C)n2N)o1	/	-2.0%	3.7%	10.3%	10.4%
COc1ccccc1NC(=O)C(=O)NCCC1CCCCN1S(=O)(=O)c1ccccc1 (stereo not drawn)	/	4.2%	-10.1%	-1.2%	-2.1%
CCOC(=O)c1ccc(COC(=O)c2nonc2N)cc1	-12.5%	0.8%	15.1µM*	1.7%	-0.3%
CCOC(=O)Cc1csc(NC(=O)CCN2C(=O)c3ccccc3C2=O)n1	-7.6%	-2.1%	0.8%	22.2%	-0.1%
CC1=Nc2ccccc2/C1=C/c1c(N)n2c(S(=O)(=O)C(C)C)nsc2nc1=O	1.5%	-2.6%	23.9µM*	-3.6%	1.5%
COc1ccc(N/C=C(\C#N)c2nc3ccccc3n2C)c(OC)c1	-18.0%	21.2%	2.69µM*	0.4%	-7.0%
Cc1cnc(NC(=O)c2cc3ccccc3o2)s1	2.24µM*	1.41µM*	0.536µM*	?	?
Cc1c(OCC(=O)Nc2cccnc2)ccc2c3c(c(=O)oc12)CCC3	/	29.9%	19µM*	28.0%	12.8%
O=C(NCCc1ccccc1)c1ccc2c(c1)OCCCO2	/	-37.0%	0.0601µM*	?	?
SMILES	SMN2 splice up	NPC1 prom act	FLuc counter	Rab9 promoter act	ELG1 genotox
Cc1ccc(CNC(=O)CN2C(=O)CCn3nc(-c4ccccc4)cc32)cc1	/	/	-17.0%	/	/
CSc1ccccc1OCc1cc(C(=O)N2CCCC(C)C2)no1 (stereo not drawn)	/	1.58µM*	6.75µM*	1.41µM*	5.17µM*
CC(=O)Nc1cccc(N/C=C(\C=O)c2nc3ccccc3o2)c1	?	14.6%	19µM*	19.4%	11.0%
CSc1ccc(/C=C/C(=O)N2CCCN(C)CC2)cc1	-5.6%	9.4%	-4.0%	24.1%	15.2%
COc1cccc2sc(N(Cc3cccnc3)C(=O)C3CCCCC3)nc12	/	/	-2.0%	/	/
CC1CCN(C(=O)c2ccc(N3CCOCC3)c([N+](=O)[O-])c2)CC1	/	/	/	/	1.4%
O=C(NC(N1CCOCC1)C(Cl)(Cl)Cl)c1ccco1 (stereo not drawn)	/	?	8.49µM*	?	16.4µM*
CN1CCN(C2=C(Cl)C(=O)N(c3ccc(Cl)cc3)C2=O)CC1	-10.3%	-0.4%	-2.0%	6.6%	-7.7%
CC(NC(=O)C12CC3CC(C)(CC(C)(C3)C1)C2)c1ccncc1 (stereo not drawn)	/	3.8%	9.1%	-4.4%	-2.3%
COc1ccccc1N1CCN(/N=C/c2ccc(O)c(O)c2)CC1	?	-28.4%	?	-20.6%	?
Cc1c(NC(=O)c2ccc(N3CCCC3)c([N+](=O)[O-])c2)cccc1-c1nc2ccccc2s1	-36.8%	1.3%	2.69µM*	16.6%	-4.5%
CN(CC(=O)Nc1cccc(F)c1)C(=O)c1cn(-c2ccccc2)nc1-c1ccc(F)cc1	/	-3.4%	?	-0.2%	-3.9%
O=C(Nc1nnc(S(=O)(=O)N2CCCCCC2)s1)c1ccccc1Cl	/	-5.6%	-20.6%	2.5%	1.7%
CN(CC(=O)N1CCCCCC1)S(=O)(=O)c1ccccc1	/	3.16µM*	?	?	?
COc1ccccc1-c1ccc(SCc2ccccc2F)nn1	27.6%	27.3%	13.5µM*	?	18.2%
CCCc1cc(C(=O)NCc2ccc(OC)cc2)no1	24.1%	25.7%	?	24.8%	16.2%
O=C(NCc1ccccc1)C(c1ccco1)N(C(=O)c1csnn1)c1ccccc1 (stereo not drawn)	/	0.6%	1.6%	-0.2%	-1.1%
c1ccc(-c2ccc(-c3nc(-c4ccncc4)no3)cc2)cc1	?	?	0.601µM*	0.141µM*	1.64µM*
COC(=O)c1[nH]c2c(c1C)C(=O)CC(c1cccc(OC)c1)C2 (stereo not drawn)	/	-20.0%	-0.5%	-21.9%	13.0%
Cc1ccc(-n2ncc3c(=O)n(CC(=O)N(C)C)cnc32)cc1C	/	21.3%	?	29.6%	14.8%
COc1ccccc1Oc1ccc(N/C=C/C(=O)c2ccc(C)o2)cc1	22.1%	?	7.57µM*	?	11.9%
CCOc1ccccc1-c1cc(C(=O)N/N=C/c2ccc3c(c2)OCO3)c2ccccc2n1	28.7%	0.6%	-15.8%	1.9%	2.3%
NNC(=O)c1ccc(CSc2cccc3cccnc23)cc1	-2.8%	1.1%	?	-0.2%	0.7%
O=C(CCN1C(=O)c2ccccc2C1=O)Nc1nc2ccccc2s1	14.5%	7.5%	19µM*	0.9%	16.2%
COc1ccc(-c2cn3c(C)c(C(=O)Nc4cc(NC(C)=O)ccc4OC)sc3n2)cc1	13.7%	-14.9%	?	-3.6%	0.6%
Cc1ccc(-c2cn3c(n2)SCC3)cc1	11.2µM*	2.24µM*	?	2µM*	-6.8%
O=C(NCCN1CCOCC1)Nc1ccc(Cl)cc1	7.08µM*	6.0%	-2.8%	-1.6%	-5.3%
COc1ccc(/C=C/C(=O)NCc2ccccn2)cc1OC	/	-1.4%	-1.8%	-6.5%	1.9%
O=C(O)c1ccc(N/N=C/c2ccc(-c3ccc(Cl)cc3Cl)o2)cc1	/	?	0.953µM*	20.9%	?
c1ccc2c3c(cc(N4CCOCC4)c2c1)OC1(N2CCOCC2)CCCCC1O3 (stereo not drawn)	22.4µM*	0.6%	0.2%	3.2%	-14.8%
